From PubChem BioAssay
Values without a mark were called inactive.

test: growth modulation of vineyard yeast isolate – strain RM11-1a, OD600, basal, 24 h, primary screen (AID 1177);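 also: cultures grown under basal conditions with no added stressor; test concentration not given here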; conditions: S. cerevisiae RM11-1a growth, OD600, 24 h; higher = more signal, called active from +8 up or from −8 down

With `CS(=O)(=O)CCOC(=O)C1=CC(CCCO)=CC(c2cccs2)N(Cc2cc3c(cc2Br)OCO3)C=C1C(=O)OCCS(C)(=O)=O` (stereo not given) as the compound, how does the z-score read?
The z-score was 0.379.

Which z-score does the source give for `CCC[C@@H]1C=C(C(=O)O)[C@H](c2ccc(C)cc2)N1S(=O)(=O)c1ccc(C)cc1` here?
Its z-score is -0.213.

With `CC(C)NC(=O)[C@@H]1c2ccccc2C(=O)N(Cc2ccccc2)[C@H]1c1ccc(CO)cc1` as the compound, how does the z-score read?
The z-score was -0.714.

Which z-score does the source give for `Cc1ccc(S[C@]2(C(=O)NCc3ccccc3)CC(=O)N(Cc3ccccc3)[C@@H]2c2ccc(CO)cc2)cc1` here?
The z-score was 0.265.

Which z-score does the source give for `COC(=O)c1ccc(C(O)C2C=CC3C(=O)N(C)C(=O)C3N2NC(=O)OC(C)(C)C)o1` (stereo not given) here?
The z-score was 0.402.

With `COc1ccc(C(=O)Nc2cccc(CN3C(=O)[C@]4(O[C@H](CC(=O)N5CCC[C@H]5CO)[C@@H]([Si](C)(C)c5ccc(OC)cc5)[C@@H]4C)c4ccccc43)c2)cc1` as the compound, how does the z-score read?
Its z-score is 0.312.

Which z-score does the source give for `CC(C)Cc1ccc(CN2CC[C@@H](NS(=O)(=O)c3ccccc3)C2)cc1` here?
Its z-score is -1.21.

For `C=CCC(OC(C)=O)[C@@H]1[C@@H](N(Cc2cccc3ccccc23)C(=O)c2cccc3ccccc23)c2cc(OCCCO)ccc2N1C(=O)c1ccc2ccccc2n1` (stereo not given in full), which z-score is on record?
Its z-score is -0.929.

For `COCCOC(=O)N1C(=O)[C@@]2(c3cc(C#CCNC(N)=O)ccc31)[C@H](c1ccc(OCCO)cc1)N1[C@H](c3ccccc3)[C@H](c3ccccc3)OC(=O)[C@H]1[C@@H]2C(=O)N1CCc2cc(OC)c(OC)cc2C1`, which z-score is on record?
Its z-score is 3.21.

With `O=C1C=CC(=O)[C@@H]2CC(COc3ccccc3)=C3[C@@H](CCc4ccccc4)OB(O)C[C@@H]3[C@H]12` as the compound, how does the z-score read?
The z-score was -0.234.
